The results in this text go back to ChEMBL document CHEMBL4513216, “Probing the Open Global Health Chemical Diversity Library for Multistage-Active Starting Points for Next-Generation Antimalarials” (ACS Infect Dis, 2020).

The structures appear in SMILES notation. The whole screen tested about 69,000 compounds, of which about 8,600 (12%) showed an effect of 50% or more. The list comes from a sample in which strong results are over-represented; it also holds similar structures and randomly drawn compounds.

The test has as its system Plasmodium berghei. Put plainly: Screen against P. berghei liver stage (PbLuc), transformed with Luciferase, at 10uM. It counts as functional, HepG2. The settings on record: tested at 10 uM.
As to `N#Cc1cccc(C(=O)N2CC[C@H]3[C@H]2CCN3CC2CC2)c1`, the INHIBITION is 12.4%.
Take `CC(=O)N1CCC(Nc2ccc(Br)cc2C#N)C1` (stereo not given): the INHIBITION is on record as 7.39%.
With `CC(=O)NCCCC(=O)N1CCc2[nH]c(-c3ccccc3)nc2C1` the figure was 35.8%; with `Cc1ccc(N2CCO[C@H]3CN(Cc4ccncc4)C[C@H]32)nn1`, 22.7%.
With `Cc1ccc(CN2CC[C@H]3OCC[C@@]3(C(=O)N3CCCO3)C2)o1` the figure was 0.618%.
With `c1cnc(N2CC3(CCN(CC4CCOC4)CC3)c3ccccc32)nc1` (stereo not given), the INHIBITION was determined as 18.7%.
As to `Cc1ccccc1-c1cncc(C2CCN(C3CCOCC3)CC2)n1`, the INHIBITION amounted to 64.1%.
With `COCCN(CCC#N)Cn1cc(Cl)cn1`, the INHIBITION came to 5.29%.
With `O=C(NC1CCCOc2cc(Cl)ccc21)c1ccc(=O)[nH]n1` (stereo not given) the figure was -10.9%.
The result for `COc1ccccc1CN1C(=O)O[C@@H]2CN(CC3CC3)C[C@@H]21` reads -0.613%.
With `CCOCc1ncn2c1CN(S(=O)(=O)c1ccc(C)cc1)CC2` the figure was -51.9%; with `CCn1c(CN(C)Cc2cnc(C)s2)nc2cc(F)ccc21`, -2.09%.
Consider `CCCS(=O)(=O)N1CCC(NC(=O)c2ccc(C)s2)CC1`, for which the INHIBITION turned out to be -19.3%.
For the compound `Cc1c(OCC(=O)NCc2ccccc2)c(=O)ccn1C`, the INHIBITION was determined as 57.3%.
The result for `CCCN(Cc1cnc2ccccc2n1)Cc1ccccc1OC` reads 61.9%.
Regarding `CC1COCCN1Cc1nc(-c2cccc(C(F)(F)F)c2)no1` (stereo not given), the INHIBITION stood at 9.54%.
The result for `COCC(=O)N1CCc2nc(C(=O)N(C)C)sc2CC1` reads -6.46%; that for `CC(C)c1cc(NCC(O)CO)n2nccc2n1` (stereo not given), 36.8%; that for `COCC(C)NC(=O)c1cn(C(C)C)cc2c(=O)[nH]nc1-2` (stereo not given), 22%.
The result for `O=C(c1ccc(-n2cccn2)nc1)N1CCC(c2ccc(O)cc2)CC1` reads 50.1%; that for `Cc1cc(CCC(=O)Nc2nncs2)nc(C2CCCN2)n1` (stereo not given), 5.11%; that for `CCN1CCN(C(=O)c2cc(-c3ccc(C)o3)n[nH]2)[C@H]2CS(=O)(=O)C[C@H]21`, -1.04%.
The result for `CCOc1ccc(OCC)c(NCc2cc(C)on2)c1` reads 71.2%; that for `Cc1ccc(C(=O)N2CCC3(CCCC3)CC2)c(=O)[nH]1`, 37.1%.
With `Cc1noc2nc(C3CCN(CC4=CCCOC4)CC3)cc(C(F)F)c12`, the INHIBITION is listed as 39.8%.
With `Cc1cc(N(C)C)nc(C2(C)CCNCC2)n1` the figure was -5.8%; with `CCS(=O)(=O)c1ccc2c(c1)OCCO2`, 77.8%.
With `COc1c(C2CCCN2CC(=O)Nc2ccncc2)c(C)nn1C` (stereo not given) the figure was 21.6%.
With `CCN1CCCC1CNCc1cc2ccccc2[nH]c1=O` (stereo not given) the figure was -61.5%.
In the case of `COCCN1C(=O)CO[C@H]2CN(CCCc3ccccc3)C[C@H]21`, the INHIBITION is 51.9%.
With `CCS(=O)(=O)NC(CCSC)C(=O)Nc1cccc(C)c1C` (stereo not given) the figure was 26.9%.
Turning to `CCc1nnc2n1CCN(C(=O)c1cc(C)n(-c3ccccc3)c1C)C2`, the INHIBITION is recorded as 5.9%.
Take `CCCNC(=O)c1ccc(S(=O)(=O)NCC2(COC)CCCC2)cc1`: the INHIBITION is recorded as 89.7%.
The result for `Cc1nn(C)c(C)c1CN(C)S(=O)(=O)c1c(C)n[nH]c1C` reads 53.5%; that for `Cc1nc(C(=O)N2CCCC2c2noc(C3CC3)n2)c[nH]1` (stereo not given), 31.8%; that for `Nc1ncccc1C(=O)NCc1cccc(Cl)c1`, 69.8%.
For the compound `COCC(=O)NCC1CCN(Cc2ccsc2)CC1`, the INHIBITION was found to be -6.67%.
On to `CCc1nc(NC(=O)Cc2csc(-c3nnc[nH]3)n2)sc1C`, for which the INHIBITION is recorded as 55.4%.
The result for `Cc1cccc(CNc2cncc(-n3cccn3)n2)c1` reads 47.6%.
Regarding `CCOCCOC(C)C(=O)NCc1ccc(N2CCCCC2)cc1` (stereo not given), the INHIBITION is 21.7%.
The result for `CN(Cc1ccccc1F)C(=O)c1cc(Cl)c[nH]1` reads 15.4%.
The result for `Cc1nc(NCCSc2ccccn2)c2c(C)noc2n1` reads 13.5%.
With `Cc1nonc1CN1CC[C@@](O)(C2CCC2)[C@H](C)C1` the figure was 21.9%.
Regarding `CCCS(=O)(=O)N1C[C@@H]2C[C@H](C(=O)Nc3cccnc3)[C@H](C1)O2`, the INHIBITION is reported as 34.6%.
Take `O=C(NC[C@H]1C[C@@H]2CN(C(=O)c3ccno3)C[C@@H]2O1)C1CCC1`: the INHIBITION is recorded as 70.4%.
For the compound `Cc1cnn(CC(C)Nc2nc3ccccc3o2)c1` (stereo not given), the INHIBITION is 21.8%.
Consider `O=C(NCc1ccc2c(c1)OCO2)Nc1cccnc1N1CCCC1`, for which the INHIBITION worked out at -4.94%.
Turning to `CN1C[C@@H](O)[C@]2(CCN(C(=O)OCc3ccccc3)C2)S1(=O)=O`, the INHIBITION is on record as 1.8%.
The result for `Cc1nc(C)n(C2CCCN(C(=O)c3ccn(C(C)C)n3)C2)n1` (stereo not given) reads -2.53%; that for `CC(C(=O)N1CCN(c2ncccn2)CC1)n1cncn1` (stereo not given), 10%.
The result for `Cn1nccc1C1CCN(CC(=O)NCC2CC2)CC1` reads 70.8%; that for `Cc1oc(C)c(C(=O)NCc2ccccc2CN(C)C)c1C`, 25.55%; that for `Cc1cn2nc(N3CCCC3Cn3cccn3)sc2n1` (stereo not given), -12.1%.
For the compound `O=S(=O)(Cc1ccccc1Cl)CC(O)CO` (stereo not given), the INHIBITION stood at 27%.
The result for `Cc1cc(CN2CCc3cncnc3C2)no1` reads 23.9%; that for `CCOc1ncccc1NC(=O)N1CCC(n2cncn2)CC1`, -2.98%; that for `CCc1nc(CN2CCCN(C(=O)c3ccco3)CC2)cs1`, 53.9%.
The result for `Cc1ccc(C(=O)NCc2cccnc2N(C)C)o1` reads 12.35%; that for `CCN1CCN(C(=O)c2ccc3c(c2)CCCN3)[C@H]2CS(=O)(=O)C[C@H]21`, 33.2%.
For the compound `Cc1cc(C(=O)N2CCc3nc4sc(C)cc4c(=O)n3CC2)on1`, the INHIBITION stood at 53.2%.
With `CC(C)N(C)C(=O)CN1C(=O)OC[C@@H]1c1ccccc1` the figure was 58.2%; with `Cn1cncc1CNC1CC2(CCN(CC3CC3)CC2)c2ccccc21` (stereo not given), 45.2%.
For `CNc1ccnc(NCC(=O)Nc2cc(C)ccc2OC)n1`, the INHIBITION is recorded as 53%.
In the case of `COc1ncc(-c2ccc(O)cc2)c(OC)n1`, the INHIBITION was 27.6%.
Regarding `COc1ccccc1NC(=O)c1[nH]nc(C(C)C)c1Br`, the INHIBITION is reported as -101%.
Consider `CN1CCCCC1Cc1nc2c(cc1C(N)=O)CCC2` (stereo not given), for which the INHIBITION is -107%.
The result for `Cc1c(C(=O)NC2CCCOC2)nnn1-c1ccccc1` (stereo not given) reads 17.1%; that for `CCCN(Cc1cnn(C)c1)S(=O)(=O)c1cc(C)cc(F)c1`, -6.11%; that for `OCC1CCC2(CC1)CN(Cc1ccccn1)Cc1ccccc1O2` (stereo not given), 21%.
The result for `Cc1cc(C(=O)N2CCc3nnc(N)cc3C2)c(C)n1-c1cccnc1` reads 11.8%; that for `CNC(=O)[C@H]1C[C@@H]2CCN(Cc3nccs3)C[C@H]2O1`, 26.4%; that for `CC(C)Nc1ncccc1C(=O)NCc1ccnn1C`, 43%.
With `CCN(C)C1COC2(CCN(C(=O)c3cccc(Cl)c3)CC2)C1` (stereo not given) the figure was 0.112%.
For `Cc1nc(CN2CCc3cc(C(=O)O)c(N(C)C)nc3CC2)cs1`, the INHIBITION is on record as 19.4%.
With `CC(C)NC(=O)N1CCN(Cc2ccccn2)CC2(CC(=O)N(C)C2)C1` (stereo not given) the figure was 42.4%; with `Cn1nnc2c(N3CC(C(=O)NCc4cccs4)C3)ncnc21`, -37.2%.
The result for `O=C(Nc1cccs1)NC(CCCO)c1ccccc1` (stereo not given) reads 24.3%; that for `CC(NC1(CNC(=O)CC(C)(C)C)CCOCC1)c1ccccc1` (stereo not given), -6.75%.
As for `CCNC(=O)NC(=O)CNC1(c2noc(C)n2)CCCC1`, the INHIBITION was 43.8%.
The result for `NC(=O)C1CCN(C(=O)CCSCc2ccccc2)CC1` reads 17.2875%.
The result for `CCOCCCNCc1cc(O)c2cc(C)ccc2n1` reads 0.672%.
Take `CC(C)n1ncc2cc(NC(=O)N3CCC(C(N)=O)C3)cnc21` (stereo not given): the INHIBITION is 7.08%.
With `COc1ncccc1CN1C[C@@H]2COC[C@]2(COc2ccccn2)C1` the figure was -32%; with `CCO[C@@H]1CN(Cc2scnc2C)[C@@H]2CCCO[C@@H]21`, -6.39%; with `CCN(CC)CCCNc1nccc(-c2cn(C)nc2C)n1`, 43.9%.
With `O=C(Nc1ccccc1)N1C[C@@H]2C[C@H](C(=O)N3CCCC3)[C@H](C1)O2` the figure was -13.2%; with `N#Cc1cccnc1NCc1ccc(S(=O)(=O)NCC2CCCO2)cc1` (stereo not given), 55.6%; with `Cc1cnn(CCNCC(O)COc2cc(Cl)ccc2Cl)c1` (stereo not given), 50.3%.
For the compound `Cc1nccc(NCc2cc3n(n2)CCCN(S(C)(=O)=O)C3)n1`, the INHIBITION was determined as 24.9%.
As to `O[C@@H]1CN(CC2CC2)CC[C@H]1N1CCN(c2ccccc2F)CC1`, the INHIBITION was determined as 53.6%.
With `CC(C)N1CCc2c(C#N)c(NCc3ccco3)n3cnnc3c2C1` the figure was 37.1%; with `CNC(=O)c1cc2c(nc1NCC1CC1)CCNCC2`, 9.72%.
With `CN(C)CCOCC1CN(C(=O)c2ccnnc2)Cc2ccnn2C1` (stereo not given) the figure was 39.8%; with `O=C(c1cnccn1)N1C[C@@H]2CCN(c3cccnc3)C[C@@H]2C1`, 41.6%; with `CC(C)[C@@H]1CN(C(=O)c2ccsc2)C[C@H]1C(=O)O`, 30.9%.
For the compound `OC1(CNCCc2csc(-c3ccncc3)n2)CCCNC1` (stereo not given), the INHIBITION amounted to -15%.
As for `Cc1nccn1CC1CCN(C(=O)c2ccccc2)CC1`, the INHIBITION stood at 67.4%.
Regarding `O=C(c1cnccn1)N1CCC2(CCN(Cc3ccsc3)CC2)CC1`, the INHIBITION turned out to be 16.4%.
With `O=S(=O)(Nc1ccc2c(c1)OCCO2)N1CCCCC1`, the INHIBITION is reported as 8.44%.
The result for `CCCC(=O)N1CCCC(C(=O)c2cnn(-c3ccc(F)cc3)c2N)C1` (stereo not given) reads 17.35%.
The result for `Cc1nccn1-c1ccc(C(C)NCCc2ccccn2)cc1` (stereo not given) reads 62.8%; that for `CN1CCN(C(=O)C2CCCN(c3cccnn3)C2)CC1` (stereo not given), 42.4%.
With `O=C(C1CCOC1)N1CCC2(CC1)CN(c1ncccn1)CCO2` (stereo not given) the figure was 25.2%; with `CCCn1c(N2CCCCC2)nc2c(C)nn(C)c2c1=O`, 35.9%; with `Cc1nn(C)c(C)c1CC(=O)NCc1ccnc(OC2CCCC2)c1`, 25.3%.
